# Measurements published in ChEMBL document CHEMBL4513216, “Probing the Open Global Health Chemical Diversity Library for Multistage-Active Starting Points for Next-Generation Antimalarials” (ACS Infect Dis, 2020).
# Out of some 69,000 compounds screened, about 8,600 (12%) showed an effect of 50% or more. Only a selection was taken, and strong results are over-represented in it overall.
# Tested on: Plasmodium berghei
# Assay: Screen against P. berghei liver stage (PbLuc), transformed with Luciferase, at 10uM
# Type: functional, HepG2
# Settings: tested at 10 uM
row,Structure (SMILES),INHIBITION [%]
1,CNCc1n[nH]c(=O)n1CC1CCCCC1,23.9
2,CNC(=O)c1cccc(CCNc2ccc(C#N)cn2)c1,-11
3,O=C(NCc1cccnc1-n1cncn1)c1ccc2c(c1)CCO2,-0.113
4,CNc1nc(CNC(=O)Nc2cccc(COCCOC(C)C)c2)cs1,52.4
5,O=C1NCCN1C1CCN(Cc2nc(-c3ccsc3)no2)CC1,85.4
6,Cc1nnn2c1COC(CNCc1ccncc1)C2 (configuration not stated),39.3
7,C[C@@H]1CN(CCOc2ccc(F)cc2)CC[C@@]1(O)C1CCOCC1,28.8
8,CN(C)c1ccc(C(=O)N2CCCN(Cc3cscn3)CC2)nn1,-31.8
9,c1ccc(N2CCOC3(CCCN(c4ncccn4)C3)C2)nc1 (configuration not stated),76.5
10,Cc1ncsc1CCC(=O)NCc1csc(N2CCCC2)n1,-20.8
11,COc1c(CNC(c2cccc(F)c2)c2nccn2C)c(C)nn1C (configuration not stated),-16.8
12,O=C(Cc1ccc2c(c1)OCO2)N1CCN(c2ccncc2)CC1,49
13,CCn1cnnc1CNC(=O)c1cc(Cl)ccc1O,-35.1
14,COc1ccc(Cl)cc1CN(CC(N)=O)C(C)C,-6.04
15,COCCN(CC1CC1)c1nc(CCN)nc2ccccc12,16.2
16,CN(C)C(=O)N1C[C@H]2CC[C@@H](C1)N(Cc1ccc3nsnc3c1)C2,21.8
17,Cc1cc2nc(C(C)C)cc(NCCc3ccncc3)n2n1,34
18,CC(C)(CNC(=O)C1CCCN(C(N)=O)C1)c1cccc(Cl)c1 (configuration not stated),21.5
19,CC(C)Oc1ccc(CNC(=O)CCN2C(=O)CCC2=O)cc1F,-38.75
20,O=C1C(Sc2nnnn2C2CC2)CCN1c1ccccc1Cl (configuration not stated),11.4
21,CCOc1ccccc1C(C(=O)O)N(C)Cc1cc(C)[nH]n1 (configuration not stated),27.6
22,CC(C)NC(=O)NC[C@H]1OC[C@@H](NCc2ccccc2F)[C@@H]1O,58.5
23,Cc1nc(C)n(CC2CN(Cc3cccnc3)Cc3nccn3C2)n1 (configuration not stated),25.1
24,Cc1n[nH]c(C2CN(C(=O)CCOCC(F)(F)F)CCO2)n1 (configuration not stated),13.6
25,CCN1CCC(=O)N(C)Cc2cc(F)ccc21,35.8
26,Cc1ccsc1C(=O)Nc1ccc(N2CCC(O)CC2)c(C#N)c1,96.1

row,Structure (SMILES),INHIBITION [%]
1,CCCn1nc2c(cc1=O)CN(CCCN1CCCC1=O)CC2,6.56
2,O=C(c1cccnc1)N1CC(S(=O)(=O)c2ccc(Cl)cc2)C1,29.7
3,O=C(O)CCc1cc2n(n1)CCN(Cc1cnc(N3CCCC3)nc1)C2,7.43
4,COCCN1CCN(Cc2ccc(C(C)=O)cc2)[C@H]2CS(=O)(=O)C[C@H]21,32.1
5,CN1CCN(c2ccccc2NC(=O)NCC[S+](C)[O-])CC1 (configuration not stated),39.3
6,Cc1nnc(NC(=O)NCc2ccc(N3CCNC(=O)C3)cc2)s1,14.7
7,Cc1ccc(C)c(OC2CCN(C(=O)NCC(=O)N3CCCC3)CC2)c1,-29.5
8,NC(=O)CSCC(=O)NC1(c2cccc(Br)c2)CC1,8.99
9,Cc1cnn(CC(=O)N2CCC(c3ccn4nccc4n3)CC2)c1,32.7
10,Cc1cc(Cl)ccc1NCC(=O)Nc1cc(C(C)(C)C)no1,24.7
11,c1cc(CNCc2ccnc(N3CCOCC3)c2)c2c(c1)OCCCO2,26.4
12,NC(=O)C(CNC(=O)COCC(F)(F)F)Cc1ccc(F)cc1 (configuration not stated),17.4
13,C[C@@H]1CN(Cc2ccoc2)C[C@]12CCN(CC(=O)N(C)C)C2=O,23.5
14,O=C(NCc1ccc(CN2CCCC2)cc1)NCc1ccon1,20.4
15,CCCn1nccc1NC(=O)CN1CCOC(Cn2cc(C)cn2)C1 (configuration not stated),21.9
16,CCS(=O)(=O)c1ncc(CN2CCSCC2)n1CCc1ccccc1,58.9
17,COc1ccc2c(ccn2CC(=O)NC[C@@H]2CCCN3CCCC[C@H]23)c1,54.8
18,CS(=O)(=O)N[C@@H]1CN(C(=O)c2cccnc2)[C@@H]2CCCO[C@@H]21,56.7
19,CCC(=O)Nc1ccc(C(C)NC(=O)COCCOC)cc1 (configuration not stated),-28.4
20,CC(C)c1nc(C2CCCN2Cc2ccccc2C#N)no1 (configuration not stated),22.5
21,O=C(NC1CCN(CC2CC2)C1)c1ccc(N2CCC(O)CC2)cc1 (configuration not stated),77.7
22,CN(Cc1c(F)cccc1Cl)C(=O)Cn1cnc(C#N)n1,28.7
23,O=C(Cn1c(-c2ccco2)cc2cccnc21)N1CCCC1,-16.8
24,CC1=N[C@@]2(CC[C@@H]3CN(Cc4ccccc4F)C[C@@H]32)C(=O)N1C,19.8
25,CCOc1cccc(C2CC(=O)NCc3nc(N(C)C)sc32)c1 (configuration not stated),11.7
26,Cc1cc(C)c(C#N)c(NCCSc2nncn2C)n1,7.45
